Source: PubChem BioAssay AID2029 (NMMLSC, 2009)
Out of some 320,000 compounds screened, about 210 (0.066%) were called active. The full list was thinned out, with actives kept by preference. A number with no mark means an inactive call.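 The calls were made as follows: active = GFP response relative to DMSO above a set limit, near the screen mean plus 3 SD (cut at about 150% in these data); inconclusive = Fewer than 70 cells measured for a yeast strain; inactive = the rest.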

Assay: TOR pathway RTG branch CIT2 reporter changes – S. cerevisiae, GFP fusion, multiplex flow cytometry, MLPCN library, primary screen (AID 2029);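 also: ratio of well median GFP fluorescence to mean of DMSO wells on the plate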
Settings: S. cerevisiae CIT2-GFP strain, 3 h, at 10 µM, active compounds read high, 100 means same as DMSO wells

Compound	GFP response vs DMSO
Cc1cc(C(=O)COc2ccccc2Cl)c(C)n1C1CC1	80.4%
COc1ccc(S(=O)(=O)NCCOc2ccccc2)cc1F	94.3%
OCCN1CCOCCOCCN(CCO)CCN(CCO)CC1	90.9%
CN(C)S(=O)(=O)c1cccc(NC(=O)COc2ccc3ccccc3c2)c1	90.9%
COc1cccc(-c2nc(CS(=O)(=O)CC(=O)NCCc3ccc(OC)c(OC)c3)c(C)o2)c1	102%
Cc1ccc(C)c(Cn2nnc3c(=O)[nH]c(C(=O)Nc4ccc(F)cc4)nc32)c1	99.3%
C/C=C/c1ccc(OCC(O)CN2CCCCCCC2)c(OC)c1 (centres undefined)	101%
CC(C)C(NC(=O)C1CCC(C(C)(C)C)CC1)C(=O)NCCCN1CCCCC1 (centres undefined)	94.8%
O=C(c1cc(COc2c(F)cccc2F)on1)N1CCSCC1	99.2%
NC(=O)c1oc2ccccc2c1NC(=O)CS(=O)(=O)c1ccccc1	110%
COCCCNC(=O)[C@H]1N2C(=O)c3ccccc3C2SC1(C)C (some centres undefined)	112%
COc1ccccc1N(CC(=O)NC1CCCC1)C(=O)C1(C)CC(=O)N=C2C=CC(C)=CN21 (centres undefined)	104%
Cc1cc(C)cc(NS(=O)(=O)c2ccc(Oc3ncc(C(F)(F)F)cc3Cl)cc2)c1	99.4%
O=C(CN1CCOCC1)N1CCCc2c1c(=O)oc1ccc(OCc3ccccc3)cc21	99%
N#Cc1cccc(NC(=O)CN2CCCCCC2)c1	100%
COc1cc(CO)c(C2(CO)CCCC2)cc1OC	94.8%
COc1ccc(-c2nc(CS(=O)(=O)CC(=O)NCc3cccc(Br)c3)c(C)o2)cc1	150% (active)
CCc1ccc(S(=O)(=O)N/N=C\c2ccc([N+](=O)[O-])o2)cc1	91.7%
COc1cc(NS(=O)(=O)c2ccc(N/C=C(\C=O)c3nc4cc(Cl)ccc4o3)cc2)nc(OC)n1	103%
COc1cc(OC)cc(-c2c(C#Cc3ccsc3)c3cc(-c4ccc(SC)cc4)ccc3n2C)c1	109%
CC1CC1C(=O)OCC(=O)c1c(N)n(C)c(=O)n(C)c1=O (centres undefined)	97.2%
COCC(C)n1c(SCC(=O)NC2CCCCC2C)nc2ccccc2c1=O (centres undefined)	101%
Cc1ccc(NC(=O)C(CC(=O)O)C2CCCO2)c(C)c1 (centres undefined)	98.9%
CCC(C)(C)NC(=O)CN(C(=O)CCC(=O)Nc1nccs1)c1ccc2c(c1)OCO2	109%
CCCCC(=O)N(c1ccc(OC)cc1)C1C=CS(=O)(=O)C1 (centres undefined)	108%

Compound	GFP response vs DMSO
Cc1ccc(-c2nc(CS(=O)(=O)CC(=O)NCc3ccc4c(c3)OCO4)c(C)o2)cc1	94.3%
CCc1n[nH]c(=S)n1/N=C/c1c[nH]c2ccc(Br)cc12	106%
COc1ccc(C)cc1Nc1n[n+](-c2ccccc2)c(-c2cccc(Cl)c2Cl)s1	112%
CCN1/C(=C/c2ccc3ccc(C)cc3[n+]2CC)Sc2ccccc21	337% [may fluoresce green] (active)
COc1ccccc1C(=O)NCCC(=O)NC1=NCCS1	105%
O=C(c1ccc2ccccc2n1)N1CCN(c2ccccc2Cl)CC1	94.9%
CC1CCCCC1NC(=O)COc1ccc(C#N)cc1 (centres undefined)	100%
COc1ccccc1CCCNC(=O)C1CCC(=O)N(CCN2CCOCC2)C1 (centres undefined)	94.1%
CC(Oc1ccc(Cl)cc1)c1ccnn1S(C)(=O)=O (centres undefined)	88.9%
CCOc1cc(CN2CCCC(CO)(Cc3ccc(F)cc3F)C2)ccc1OC (centres undefined)	98%
O=C(N/C(=C\c1ccc([N+](=O)[O-])cc1)C(=O)N1CCOCC1)c1cccc(Br)c1	100%
C[n+]1ccc(/C=C/c2c[nH]c3ccccc23)cc1	274% (active)
CCc1cccc2c3c([nH]c12)C(CC)(CC(=O)O)OCC3 (centres undefined)	83.9%
CSCCC(NS(=O)(=O)c1ccc(C)cc1)C(=O)N1CCCC1 (centres undefined)	90.1%
Cc1noc(C)c1CSc1nc2cc(S(=O)(=O)N3CCOCC3)ccc2o1	111%
CS(=O)(=O)N1CCN=C1SCc1ccc(F)cc1	102%
Nc1ccc(C(=O)OCC(=O)NC2CCS(=O)(=O)C2)cc1[N+](=O)[O-] (centres undefined)	91.7%
O=c1/c(=C/c2ccc(CNS(=O)(=O)c3ccccc3)o2)sc2n1CCN=2	107%
COc1ccc(N2CCN(C(=O)[C@@H](NC(=O)c3cc(OC)cc(OC)c3)C(C)C)CC2)cc1	95.1%
CCCCCC1CC(COc2ccccc2)OC1=O (centres undefined)	96.7%
CCOC(=O)/C=c1\s/c(=C\c2ccc(C#N)cc2)c(=O)n1CC(=O)Nc1cccc(C)c1C	97.6%
CCOc1ccc(OCC)c(NC(=O)CSc2nnc(Cn3cnc4ccccc43)n2C)c1	99%
O=C(NN1C(=O)C2CCCCC2C1=O)c1ccco1 (centres undefined)	104%
COC(=O)C[n+]1cccc2ccccc21	175% (active)
C/C(CCC(=O)OC[C@H]1O[C@H](C#Cc2ccccc2)C=C[C@@H]1Oc1ccc(C)cc1)=N\OC[C@@H](O)[C@H]1O[C@@H]2OC(C)(C)O[C@@H]2[C@H]1O	109%

Compound	GFP response vs DMSO
CCN1/C(=C\c2ccc3ccccc3[n+]2CC)Sc2cc(C)ccc21	1560% [may fluoresce green] (active)
O=C(NCc1nnc(SCC(=O)N2CCCc3ccccc32)o1)c1ccccc1F	91.6%
O=S(=O)(c1ccc(F)cc1)N1CCN=C1SCc1cccc(F)c1	104%
COc1cc(/C=C/C(=O)O)cc(S(=O)(=O)Nc2ccccc2SC)c1OC	110%
O=C(COC(=O)c1ccc(O)cc1O)c1ccc2c(c1)OCCO2	95.1%
CN(c1ccccc1)c1ccc(/C=c2\s/c(=C(/C#N)C(=O)C(C)(C)C)n(Cc3ccco3)c2=O)cc1	352% (active)
Cc1noc(NS(=O)(=O)c2ccc(N3CC(O)=C(c4ccccc4)C3=N)cc2)c1C	103%
O=C(c1ccco1)N1CCN(C(=O)C2CC(c3ccc(Cl)c(Cl)c3)=NO2)CC1 (centres undefined)	89%
CC(=O)NS(=O)(=O)c1ccc2c(c1)Cc1cc(S(=O)(=O)NC(C)=O)ccc1-2	99.9%
COC(=O)COc1ccc2c(=O)c(Oc3ccccc3Br)coc2c1	100%
Nc1ccc(OCC(O)C[n+]2ccc(CCS(=O)(=O)[O-])cc2)cc1 (centres undefined)	90%
COc1ccc(C(=O)COC(=O)c2c(C)noc2C)cc1Cl	98.9%
Cc1ccccc1NC(=O)CSC(=O)c1ccccc1	102%
CCOC(=O)c1c(CN(C)C)n(-c2ccccc2)c2cc(Br)c(O)cc12	101%
CC(C)Oc1ccc(CCc2n[nH]c(=S)n2Cc2ccccc2)cc1	98.5%
Cc1cccc(C)c1NC(=O)C(Cl)C(=O)c1ccccc1 (centres undefined)	87.7%
CNc1nc(SC)nc(N(C#N)CC(=O)OC)n1	104%
CCOCCc1nn2c(=O)cc(CSCC(=O)Nc3cccc(C)c3C)nc2s1	96.3%
CCSC1=NCCN1S(=O)(=O)c1ccc(F)cc1	151% (active)
Cc1ccc2nc(-c3ccc(NC(=O)CN(C)S(=O)(=O)c4ccccc4)cc3)sc2c1	111%
COc1cc([N+](=O)[O-])cc([N+](=O)[O-])c1NC(=O)N1CCOCC1	110%
COc1ccccc1NC(=O)C[n+]1ccccc1	120%
Cc1ccc(C(=O)Nc2ccn(C)n2)cc1	109%
NC(=O)c1ncc(C(F)(F)F)cc1Oc1ccc(F)cc1	99.4%
CN(NS(=O)(=O)c1cccs1)c1ncc(C(F)(F)F)cc1Cl	171% [may fluoresce green] (active)

Compound	GFP response vs DMSO
Cc1cccc(NS(=O)(=O)c2ccc(C)c(C(=O)NCc3cccnc3)c2)c1	107%
CCOc1ccc(Nc2nc(Cc3nnc(SCC(=O)c4ccc(C)cc4)o3)cs2)cc1	89.8%
CC1CCN(C(=S)c2cccc([N+](=O)[O-])c2)CC1	102%
O=C(CSc1ccc(C(F)(F)F)cc1[N+](=O)[O-])NCCOc1ccccc1	108%
COc1cccc(NC(=O)CN(C)C(=O)c2cc(C3CC3)nn2-c2ccccc2)c1	106%
CCCN(C(=O)CSc1nnc(N)s1)c1c(N)n(Cc2ccccc2)c(=O)[nH]c1=O	102%
CCOC(=O)Cn1c(=O)oc2cc(S(=O)(=O)N(C)Cc3ccco3)ccc21	96.1%
COCCNC(=O)CN(Cc1ccco1)C(=O)CCC(=O)Nc1nccs1	105%
CN(Cc1ccccc1)C(=O)C(=O)c1cn(CC(=O)N2CCCC2)c2ccccc12	154% (active)
N#Cc1nc(N)nc(N(c2ccccc2)c2ccccc2)n1	113%
O=C(c1cc2ccccc2o1)N1CCN(Cc2ccccc2)CC1	94.7%
CC(=O)Nc1ccc(NC(=O)C(C)n2c3ccccc3c3nc(=O)cc(C)n32)cc1 (centres undefined)	109%
O=C(CC1OC(=O)c2ccccc21)NC1CCCCC1 (centres undefined)	109%
Cc1ccc(S(=O)(=O)NCCCn2ccnc2)cc1C(=O)NC(C)C	99.8%
O=C(O)C1CCN(C(=O)c2cc(F)cc3c2OCOC3)CC1	109%
Cc1cccc(N(C)C(=O)c2cc(S(=O)(=O)N3CCCCC3)c[nH]2)c1	105%
COc1ccc(NC(=O)CN(Cc2ccccc2)S(C)(=O)=O)cc1OC	101%
O=C(Nc1ccc(Cl)cc1)c1cc2nc(C3CC3)cc(C(F)(F)F)n2n1	115%
CC(OC(=O)CNC(=O)c1ccco1)C(=O)Nc1ccc(Cl)cn1 (centres undefined)	98.1%
CC(C)(C)n1nc(Cc2cccc3ccccc23)c(C#N)c1N	91.2%
O=S(=O)(c1ccc(Br)cc1)N1CCC(c2nc3ccccc3[nH]2)CC1	111%
Cc1cccc(Nc2nc3c(S(=O)(=O)c4ccccc4)nnn3c3ccccc23)c1C	632% [may fluoresce green] (active)
NC(=O)NC(=O)C(OC(=O)CCNS(=O)(=O)c1ccccc1)c1ccccc1 (centres undefined)	115%
COc1ccc(-c2cc(=O)oc3cc(OCC(=O)N[C@@H](Cc4c[nH]c5ccccc45)C(=O)O)ccc23)cc1	110%
